# In PubChem BioAssay AID1159580 (chemical genetic matrix, 2015):
# The campaign covered roughly 5,500 compounds. About 2,000 (36%) were called active. Roughly 18% stayed inconclusive and do not appear here. Some of the results follow. A number with no mark means an inactive call. Rule as the data show it: active = normalized growth mostly below about 0.91 (no sharp cut-off); inconclusive = no clear call, values can overlap the other calls; inactive = mostly above about 0.92.
# Experiment: chemical genetic growth profiling, strain panel (AID 1159580);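 also: tested at 20 µM; growth read once vehicle control cultures reached saturation at 30 °C; 1 = growth at the plate median or of vehicle wells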
# Conditions: growth OD
smiles,measurement,setting,value
COc1ccc(CC(=O)c2ccc(O)cc2O)cc1,normalized growth,"S. cerevisiae deletion strains, locus YKL068W, stronger effect = lower value",0.98
same,normalized growth,"S. cerevisiae deletion strains, locus YKL085W, strain MDH1 (second series), stronger effect = lower value",0.992
same,normalized growth,"S. cerevisiae deletion strains, locus YKL085W, strain MDH1, stronger effect = lower value",0.992
same,normalized growth,"S. cerevisiae deletion strains, locus YKL160W, strain elf1, stronger effect = lower value",0.938
same,normalized growth,"S. cerevisiae deletion strains, locus YKL190W, strain CNB1, stronger effect = lower value",0.975
same,normalized growth,"S. cerevisiae deletion strains, locus YKR001C, strain vps1, stronger effect = lower value",0.766 (active)
same,normalized growth,"S. cerevisiae deletion strains, locus YKR026C, strain gcn3, stronger effect = lower value",0.988
same,normalized growth,"S. cerevisiae deletion strains, locus YKR091W, strain srl3, stronger effect = lower value",0.988
same,normalized growth,"S. cerevisiae deletion strains, locus YLL001W, strain dnm1, stronger effect = lower value",0.944
same,normalized growth,"S. cerevisiae deletion strains, locus YLL026W, stronger effect = lower value",0.993
same,normalized growth,"S. cerevisiae deletion strains, locus YLL041C, strain sdh2, stronger effect = lower value",0.99
same,normalized growth,"S. cerevisiae deletion strains, locus YLR027C, strain aat2, stronger effect = lower value",0.997
same,normalized growth,"S. cerevisiae deletion strains, locus YLR039C, strain RIC1, stronger effect = lower value",0.686
same,normalized growth,"S. cerevisiae deletion strains, locus YLR058C, strain SHM2, stronger effect = lower value",0.946
same,normalized growth,"S. cerevisiae deletion strains, locus YLR102C, strain apc9, stronger effect = lower value",0.966
same,normalized growth,"S. cerevisiae deletion strains, locus YLR113W, strain HOG1, stronger effect = lower value",0.938
same,normalized growth,"S. cerevisiae deletion strains, locus YLR221C, strain rsa3, stronger effect = lower value",0.955
same,normalized growth,"S. cerevisiae deletion strains, locus YLR258W, strain gsy2, stronger effect = lower value",0.984
same,normalized growth,"S. cerevisiae deletion strains, locus YLR262C, strain YPT6 (second series), stronger effect = lower value",0.768 (active)
same,normalized growth,"S. cerevisiae deletion strains, locus YLR262C, strain YPT6, stronger effect = lower value",0.669
same,normalized growth,"S. cerevisiae deletion strains, locus YLR268W, strain sec22, stronger effect = lower value",0.931
same,normalized growth,"S. cerevisiae deletion strains, locus YLR320W, strain mms22, stronger effect = lower value",0.895
same,normalized growth,"S. cerevisiae deletion strains, locus YLR330W, strain CHS5, stronger effect = lower value",0.923
same,normalized growth,"S. cerevisiae deletion strains, locus YLR342W, strain FKS1 (second series), stronger effect = lower value",0.864
same,normalized growth,"S. cerevisiae deletion strains, locus YLR342W, strain FKS1, stronger effect = lower value",0.972
same,normalized growth,"S. cerevisiae deletion strains, locus YLR357W, strain rsc2, stronger effect = lower value",1.01
same,normalized growth,"S. cerevisiae deletion strains, locus YLR370C, strain arc18, stronger effect = lower value",0.978
same,normalized growth,"S. cerevisiae deletion strains, locus YLR371W, strain rom2, stronger effect = lower value",0.86 (active)
same,normalized growth,"S. cerevisiae deletion strains, locus YLR384C, strain iki3, stronger effect = lower value",0.999
same,normalized growth,"S. cerevisiae deletion strains, locus YLR418C, strain cdc73, stronger effect = lower value",0.744 (active)
same,normalized growth,"S. cerevisiae deletion strains, locus YML016C, strain PPZ1, stronger effect = lower value",0.976
same,normalized growth,"S. cerevisiae deletion strains, locus YML032C, strain rad52, stronger effect = lower value",0.938
same,normalized growth,"S. cerevisiae deletion strains, locus YML120C, strain ndi1, stronger effect = lower value",0.988
same,normalized growth,"S. cerevisiae deletion strains, locus YML124C, strain tub3, stronger effect = lower value",0.981
same,normalized growth,"S. cerevisiae deletion strains, locus YMR058W, strain fet3, stronger effect = lower value",0.969
same,normalized growth,"S. cerevisiae deletion strains, locus YMR078C, strain ctf18, stronger effect = lower value",0.956
same,normalized growth,"S. cerevisiae deletion strains, locus YMR125W, strain sto1, stronger effect = lower value",0.997
same,normalized growth,"S. cerevisiae deletion strains, locus YMR129W, stronger effect = lower value",0.993
same,normalized growth,"S. cerevisiae deletion strains, locus YMR205C, strain PFK2, stronger effect = lower value",0.92
same,normalized growth,"S. cerevisiae deletion strains, locus YMR223W, strain ubp8, stronger effect = lower value",0.952
same,normalized growth,"S. cerevisiae deletion strains, locus YMR231W, strain pep5, stronger effect = lower value",0.968
same,normalized growth,"S. cerevisiae deletion strains, locus YMR307W, strain GAS1, stronger effect = lower value",0.688
same,normalized growth,"S. cerevisiae deletion strains, locus YNL067W, strain RPL9B, stronger effect = lower value",0.945
same,normalized growth,"S. cerevisiae deletion strains, locus YNL071W, strain lat1, stronger effect = lower value",0.851 (active)
same,normalized growth,"S. cerevisiae deletion strains, locus YNL128W, strain TEP1, stronger effect = lower value",0.98
same,normalized growth,"S. cerevisiae deletion strains, locus YNL153C, strain GIM3, stronger effect = lower value",0.978
same,normalized growth,"S. cerevisiae deletion strains, locus YNL183C, strain NPR1, stronger effect = lower value",0.91
same,normalized growth,"S. cerevisiae deletion strains, locus YNL209W, strain ssb2, stronger effect = lower value",0.998
same,normalized growth,"S. cerevisiae deletion strains, locus YNL233W, strain BNI4, stronger effect = lower value",0.935
same,normalized growth,"S. cerevisiae deletion strains, locus YNL248C, strain rpa49, stronger effect = lower value",0.987
same,normalized growth,"S. cerevisiae deletion strains, locus YNL250W, strain rad50, stronger effect = lower value",1.02
same,normalized growth,"S. cerevisiae deletion strains, locus YNL271C, strain bni1, stronger effect = lower value",0.964
same,normalized growth,"S. cerevisiae deletion strains, locus YNL298W, strain CLA4, stronger effect = lower value",0.949
same,normalized growth,"S. cerevisiae deletion strains, locus YNL307C, strain MCK1, stronger effect = lower value",0.699 (active)
same,normalized growth,"S. cerevisiae deletion strains, locus YNL322C, strain KRE1 (second series), stronger effect = lower value",0.971
same,normalized growth,"S. cerevisiae deletion strains, locus YNL322C, strain KRE1, stronger effect = lower value",0.952
same,normalized growth,"S. cerevisiae deletion strains, locus YNR049C, strain mso1, stronger effect = lower value",0.986
same,normalized growth,"S. cerevisiae deletion strains, locus YNR052C, strain pop2, stronger effect = lower value",0.973
same,normalized growth,"S. cerevisiae deletion strains, locus YOL012C, strain htz1",1.38
same,normalized growth,"S. cerevisiae deletion strains, locus YOL147C, strain pex11, stronger effect = lower value",0.908 (active)
same,normalized growth,"S. cerevisiae deletion strains, locus YOR001W, strain rrp6, stronger effect = lower value",0.998
same,normalized growth,"S. cerevisiae deletion strains, locus YOR061W, strain CKA2, stronger effect = lower value",0.983
same,normalized growth,"S. cerevisiae deletion strains, locus YOR069W, strain VPS5, stronger effect = lower value",0.965
same,normalized growth,"S. cerevisiae deletion strains, locus YOR070C, strain gyp1, stronger effect = lower value",0.962
same,normalized growth,"S. cerevisiae deletion strains, locus YOR080W, strain dia2, stronger effect = lower value",0.999
same,normalized growth,"S. cerevisiae deletion strains, locus YOR083W, strain WHI5, stronger effect = lower value",0.946
same,normalized growth,"S. cerevisiae deletion strains, locus YOR106W, strain vam3, stronger effect = lower value",0.952
same,normalized growth,"S. cerevisiae deletion strains, locus YOR136W, strain idh2, stronger effect = lower value",0.972
same,normalized growth,"S. cerevisiae deletion strains, locus YOR144C, strain elg1, stronger effect = lower value",0.966
same,normalized growth,"S. cerevisiae deletion strains, locus YOR184W, strain ser1, stronger effect = lower value",0.831 (active)
same,normalized growth,"S. cerevisiae deletion strains, locus YOR231W, strain MKK1, stronger effect = lower value",0.953
same,normalized growth,"S. cerevisiae deletion strains, locus YOR265W, strain rbl2, stronger effect = lower value",0.974
same,normalized growth,"S. cerevisiae deletion strains, locus YOR270C, strain vph1, stronger effect = lower value",0.84
same,normalized growth,"S. cerevisiae deletion strains, locus YOR290C, strain snf2, stronger effect = lower value",0.929
same,normalized growth,"S. cerevisiae deletion strains, locus YOR316C, strain cot1, stronger effect = lower value",0.966
same,normalized growth,"S. cerevisiae deletion strains, locus YPL051W, strain arl3, stronger effect = lower value",0.885 (active)
same,normalized growth,"S. cerevisiae deletion strains, locus YPL078C, strain atp4, stronger effect = lower value",0.911
same,normalized growth,"S. cerevisiae deletion strains, locus YPL106C, strain sse1, stronger effect = lower value",1.02
same,normalized growth,"S. cerevisiae deletion strains, locus YPL240C, strain hsp82, stronger effect = lower value",0.978
same,normalized growth,"S. cerevisiae deletion strains, locus YPL256C, strain CLN2, stronger effect = lower value",0.969
same,normalized growth,"S. cerevisiae deletion strains, locus YPR119W, strain clb2, stronger effect = lower value",0.975
same,normalized growth,"S. cerevisiae deletion strains, locus YPR141C, strain kar3, stronger effect = lower value",0.983
same,normalized growth,"S. cerevisiae deletion strains, locus YPR163C, strain tif3, stronger effect = lower value",0.752 (active)
same,normalized growth,"S. cerevisiae deletion strains, locus YPR167C, strain met16, stronger effect = lower value",0.97
same,normalized growth,"S. cerevisiae deletion strains, strain wtn01, stronger effect = lower value",0.919
same,normalized growth,"S. cerevisiae strains, strain wild type, stronger effect = lower value",0.95
